# Pf growth 48h: inhibits P. falciparum growth in the first generation, 48 h; Potency, µM (doses to about 28.7 µM), for the others: at the highest dose activity change, negative = inhibition, usual class: inhibitors; P. falciparum luciferase growth in erythrocytes, 48 h; 5.9% of 310,000 active; AID 504832; further: potency means the concentration at half of the fitted maximal effect; on the % scale 0 is the no-effect control and ±100 the full control effect
#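 Growth was read as firefly luciferase luminescence after a 48 h, 37 C, 5% CO2 exposure of compounds to reporter-bearing P. falciparum cultures (0.1% parasitemia, 2% hematocrit final) in Albumax-supplemented RPMI 1640.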
# Cycloheximide cs: counter-screen hit for Shiga toxin inhibitors, cycloheximide | cell reporter, cycloheximide protein synthesis inhibition counterscreen | max response, % | 12% of 300,000 active; in the data active means max response mostly above about 13%, no sharp cut-off; inactive means mostly below about 14%; further: read at 38.3 µM for the half of the compounds with a filed dose; 0% is about no effect
# Shiga toxin inh: Shiga toxin inhibition. Vero cells, Shiga toxin protein synthesis inhibition reporter. 9.2% of 290,000 active. inhibition, % at 38.7 µM; in the data active means inhibition mostly above about 28%, no sharp cut-off; inactive means mostly below about 43%; further: 0% is about no effect
# HCMV antiviral: human cytomegalovirus inhibition. HFF cells, HCMV-luciferase reporter, 72 h; stronger effect = lower value. activity change, negative = inhibition, % at 57.5 µM. 4.5% of 410,000 active. AID 1259415; in the data active means activity change below about -60%; inconclusive means no clear call, values can overlap the other calls; inactive means above about -39%; further: on the % scale 0 is the no-effect control and ±100 the full control effect
#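 Luciferase read-out from HCMV-luciferase-infected HFFs (MOI 1 PFU/cell) 72 h post infection at 37C; compounds added after 16 h cell attachment; activity normalized between buffer-only basal and Salinomycin (10uM) inhibitor controls.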
# Pf growth 96h: inhibits malaria parasite growth, 96 h; P. falciparum luciferase reporter growth, 96 h; Potency, µM (doses to about 28.7 µM), inactives show top-dose activity change, negative = inhibition, actives largely listed as inhibitors; 6.9% of 320,000 active; further: potency means the concentration at half of the fitted maximal effect; on the % scale 0 is the no-effect control and ±100 the full control effect
#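 P. falciparum expressing integrated firefly luciferase grown in erythrocytes (2% hematocrit, 0.05% parasitemia final) with compounds for 96 hours at 37 C, 5% CO2. Growth inhibition read as loss of luminescence after adding luciferase detection reagent.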
# Numbers without * were called inactive; i = inactive; ? = inconclusive; · = not tested or not shown; + = active, no number; ! = a repeat was not active; [ ] = remark or other dose. In the library only some 20% were active in any assay of this set; here they are far more common. Unless noted, the call rests on the fitted dose curve; in most records, active means well fitted inhibition curve with a large enough effect; inconclusive means small, poorly fitted or top-dose-only effect, or another doubt; inactive means no such curve, though single readings can be large or run the other way.
SMILES,Pf growth 48h,Cycloheximide cs,Shiga toxin inh,HCMV antiviral,Pf growth 96h
CC(=O)Nc1cccc(OC(=O)c2ccoc2C)c1,-3%,9.7*,13,-2,5%
CCOC(=O)c1sc(Nc2ccc(F)cc2)nc1C,36%,28*,80*,?,70%
Cc1cnc(C(=O)OCc2ccc(Br)cc2)cn1,11%,-6,-4,-38,50%
CCN(CC)c1ccc2cc(-c3nc(-c4ccccc4)no3)c(=O)oc2c1,·,·,·,67,·
Cc1cc2c(c(=O)n1Cc1ccccc1)C1O[C@](CCCCN3C(=O)c4ccccc4C3=O)(Cc3cc(C#N)ccc31)O2,?,-2,i,·,?
COc1ccc2nc(C)cc(SCC(=O)NNC(=O)COc3ccccc3)c2c1,?,0,-13,?,-30%
CCc1nc2oc3ccc(C)cc3c(=O)c2cc1C(=O)OC,173%,24*,30*,17,221%
C=CCn1c(SCC(=O)Nc2cc(OC)c(NC(=O)c3ccco3)cc2OC)nnc1-c1ccncc1,24%,1,11,27,?
CCOc1ccc(NC(=O)CCN2CCN(S(=O)(=O)c3cc(Cl)ccc3OC)CC2)cc1,?,-2,-2,-14,2.6µM*
COc1cccc(CN(C)CC(=O)Nc2ccccc2N2CCOCC2)c1OC,33%[1.15 µM],3,8,-30,41%[1.15 µM]
Cc1cccnc1Nc1nc(-c2ccc(O)c(O)c2)cs1,·,45*,80*,7,-72%
CC(C)=CC(=O)Nc1ccc(Br)cc1,150%,58*,74*,66,-6%
Cc1cccc(Cn2cc(S(=O)(=O)c3ccccc3)c(=O)c3cc(F)c(N4CCOCC4)cc32)c1,·,·,·,-21,·
CC(=O)N1C=Cc2c(c(C)c3c([nH]c4ccccc43)c2C)C1,1.9µM*,17*,25,·,-7%
COc1cc(/C=N/NC(=O)C(Cc2c[nH]c3ccccc23)NC(=O)OCC(C)C)cc([N+](=O)[O-])c1O (stereo not given),-30%,-1,10,-3,12µM*
NC(=O)c1ccccc1NC(=O)/C=C/c1cccc(Cl)c1,199%,45*,118*,14,211%
C(=N\Nc1nc2ccccc2[nH]1)/c1ccccc1,?,49*,76*,52,-22%
Cc1ccc(N(C)C(=O)C2CCCN(c3ncnc4c3nc3n4CCCCC3)C2)cc1C (stereo not given),·,·,·,-23,·
c1coc(-c2nc3c([nH]2)CCc2nonc2-3)c1,10%,12,-11,108,·
COCCCNC(=O)CSc1nc2ccccc2c(=O)n1CCCN1CCCCC1,22%,-2,-7,0,17%
CSCCC(c1nc2ccccc2[nH]1)n1c(/C=C/c2ccc(F)c(F)c2)nc2ccccc21 (stereo not given),·,·,·,60,·
CCOC(=O)c1cccc(NC(=O)/C=C/c2ccc3c(c2)OCO3)c1,196%,31*,45*,-11,?
Cc1cc(C)c(C(=O)COC(=O)CN2C(=O)NC3(CCCC3)C2=O)cc1C,·,·,·,-7,·
CCOc1ccccc1OCCCC(=O)Nc1cccc(S(=O)(=O)N2CCOCC2)c1,13µM*,·,·,-10,?
C=CCN=c1scc(C)n1/N=C/c1ccc(O)c(O)c1,?,37*,65*,-97*,2%
SMILES,Pf growth 48h,Cycloheximide cs,Shiga toxin inh,HCMV antiviral,Pf growth 96h
COC1=CC(=O)OC(c2ccc(C#N)cc2)C1 (stereo not given),·,·,·,-3,·
CCCCC(=O)N1CCc2cc(OC)c(OC)cc2C1COc1ccc(OC)cc1 (stereo not given),·,·,·,-98*,·
O=c1cc(-c2ccccc2)oc2ccccc12,95%,·,·,20,123%
CCOc1ccc(C(O)c2nccn2C)cc1 (stereo not given),54%,42*,108*,2,·
C/C1=C\CCCCc2cc(O)ccc2OC(=O)CC1,·,·,·,-19,·
CC(NCC(=O)Nc1ccccc1C(=O)NC1CC1)c1ccco1 (stereo not given),1.7µM*,·,·,-18,7%
Cc1cccc(-n2cnc(C(=O)N/N=C/c3ccccc3)c2)n1,·,11,23,25,39%
c1ccc2nc3c(nc2c1)[nH]c1ccccc13,·,64*,103*,203,2%
COc1ccc(C(=O)N2CC(=O)Nc3ccc(C)cc3C2c2ccc(F)cc2)c(OC)c1 (stereo not given),·,·,·,22,·
Cc1nc(N)sc1C(=O)N/N=C/c1ccco1,9%,-4,2,8,10%
COc1ccc(Cl)cc1Nc1nc(-c2sc(NC(=O)c3ccco3)nc2C)cs1,15µM*,7,-7,-32,5.9µM*
CC(c1ccco1)N(C(=O)c1ccc(Cl)s1)c1ccccn1 (stereo not given),14%,19*,43*,14,?
COc1ccc(/C(C#N)=C/c2c(-c3ccc(Cl)cc3)nc3c(C)cccn23)cc1,?,-2,-18,-18,?
Cn1c(SCCCC(=O)c2ccc(Br)cc2)nnc1-c1ccncc1,·,-2,8,-36,8.3µM*
O=C(N/N=C/c1ccsc1)c1ccc2c(c1)OCO2,168%,·,·,47,75%
Cc1ccc(S(=O)(=O)Nc2ncnc3sc(C)c(C)c23)cc1,0%,·,·,0,-4%
CCCCCc1nc2c(=O)[nH]c3ccccc3c2o1,?,13,12,1,5.2µM*
CC(C)(C)NC(=O)NC(=O)CN1CCN(c2ncc(C(F)(F)F)cc2Cl)CC1,·,7,19,-32,-5%
O=C(CC1N=C2c3ccccc3N=C(SCC(=O)Nc3ccc(F)cc3)N2C1=O)NCc1ccco1 (stereo not given),·,·,·,-1,·
CN(Cc1cccs1)S(=O)(=O)c1ccc(Cl)cc1F,?,·,·,-32,-10%
CCn1c(SCC(=O)Nc2c(C)n(C)n(-c3ccccc3)c2=O)nc2c1c(=O)n(C)c(=O)n2C,1%,-4,17,-28,14%
O=C(NNC1=Nc2cccc3cccc1c23)c1ccc(Br)cc1,12µM*,8,29,-62*,-27%
CCOc1ccc(Cn2c(CNS(=O)(=O)c3ccc(CC)cc3)nc3cccnc32)cc1,·,·,·,21,·
COc1ccc(CN2CCNC(=O)C2CC(=O)NC2CCCCC2)c(OC)c1 (stereo not given),-17%,-2,-2,19,9.3µM*
COC(=O)c1sc(Nc2ccccc2)nc1C,154%,35*,104*,92,-21%
CC(C)(C)C1CCc2onc(C(=O)Nc3sc4c(c3C#N)CCCC4)c2C1 (stereo not given),·,·,·,4,·
CCOC(=O)c1cnc(SCC(C)C)nc1N,427%,52*,+,46,34%
O=C(NNC(=O)c1ccc(Br)s1)NC1CCCCC1,-3%,-1,-2,11,5%
O=C(CNCc1ccccc1)NC1C2CC3CC(C2)CC1C3 (stereo not given),42%,14*,·,16,?
COCC(C)n1c(C)cc(C(=O)CSc2nnc(Nc3ccccc3F)s2)c1C (stereo not given),1.5µM*,-2,30,-12,0.59µM*
